Measured values reported in PubChem BioAssay (Tox21).
Values joined by “and” are separate entries in the source; they are usually repeats but may differ in a detail not shown here. Equal values may be shown once. Records with an inconclusive call do not appear. More than one record can exist for a structure, and the calls need not agree. Active and inactive are the calls of the source. Unless noted, calls follow the shape of the dose curve; as a rule, active = well fitted curve in the direction sought with a large enough effect in the repeat runs; inconclusive = weak or mixed curves; inactive = no such curve, though single readings can be large; an effect the other way counts as inactive or inconclusive.

How the values were obtained:
[1] = biological target: Thyrotropin receptor (Homo sapiens) (UniProt P16473); assay: qHTS assay to identify small molecule agonists of the thyroid stimulating hormone receptor (TSHR) signaling pathway (AID 1224843; calls by dose curve; also: nearly all actives have a fitted effect of over 45% in size)
Outline: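 HEK293/TSHR, 800 cells/well; cpd 30 min RT; add cAMP-d2 + anti-cAMP-cryptate, 1 h RT; fluorescence read on plate reader. 15-pt titration, n=3.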

[2] = qHTS assay to identify small molecule agonists of the hypoxia (HIF-1) signaling pathway - cell viability counter screen (AID 1224844; calls by dose curve; also: nearly all actives have a fitted effect of over 50% in size)
Outline: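 Cytotoxicity was measured in parallel with the HRE-driven beta-lactamase readout: after 17 hrs of compound exposure at 37C, HRE-bla ME-180 cells received CellTiter-Glo and luminescence was recorded 30 min later.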

[3] = qHTS assay to identify small molecule agonists of H2AX (AID 1224845; active = well fitted activation curve with a large enough effect in the signal ratio in the repeat runs, not every such curve was filed as active; the % refers to the signal ratio)
Outline: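 Wild-type CHO-K1 cells, plated overnight, exposed 3hr at 37C to 15 concentrations (0.76% DMSO final). Lysed, then HTRF anti-pH2AX (S139) cryptate and anti-H2AX-d2 antibodies, 24 hr room temperature; 665/620 nm emission read.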

[4] = qHTS assay to identify small molecule agonists of the hypoxia (HIF-1) signaling pathway (AID 1224846; active = well fitted activation curve with a large enough effect in the signal ratio in the repeat runs, not every such curve was filed as active; the % refers to the signal ratio)
Outline: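 Compounds from the Tox21 10K library, dissolved in DMSO, are tested for induction of a hypoxia response element–controlled beta-lactamase reporter in ME-180 cells. Exposure lasts 17 hrs at 37C after a 5 hr settling period, followed by CCF4-AM FRET substrate.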

[5] = qHTS assay to identify small molecule antagonists of the estrogen related receptor (ERR) signaling pathway from Tox21 library (AID 1224848); also: nearly all actives have a fitted effect of over 50% in size
Outline: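 Compounds dissolved in DMSO are pin-transferred onto ERR reporter cells (2,000 per well) that have settled for 6 h at 37 C. Plates then incubate 18 h at 37 C before ONE-Glo luciferase reagent and a luminescence read 30 min later.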

[6] = qHTS assay to identify small molecule agonists of the estrogen related receptor (ERR) signaling pathway from Tox21 library (AID 1224849; calls by dose curve; also: nearly all actives have a fitted effect of over 15% in size)
Outline: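 Cells carrying the ERR reporter were plated and allowed to settle for 6 h, exposed to library compounds for 18 h at 37 C, then lysed with ONE-Glo and luminescence measured.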

[7] = qHTS RealTime-Glo MT Cell Viability Assay in HepG2 cells - 24 hour (AID 1224867); also: nearly all actives have a fitted effect of over 50% in size
Outline: (§1)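 Cells + NanoLuc/prosubstrate dispensed (600 cells/well) → 5 h at 37 C/5% CO2 → compounds in DMSO transferred → 40 h incubation at 37 C, luminescence read at 0, 8, 16, 24, 32, 40 h.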

[8] = qHTS RealTime-Glo MT Cell Viability Assay in HEK293 cells - 32 hour (AID 1224868); also: nearly all actives have a fitted effect of over 50% in size; also: potency is read from the fitted curve at half-maximal effect
Outline: (§2)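 Tox21 10K qHTS, HEK293, 600 cells/well, RealTime-Glo reagent co-dispensed with cells; 5 h preincubation, compound by pintool, 37 C, luminescence at 0–40 h.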

[9] = A CellTox Green Cytotoxicity Assay to monitor cytotoxicity in HEK293 cells - 0 hour (AID 1224869); also: nearly all actives have a fitted effect of over 50% in size
Outline: (§3)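 Cells (HEK293, 600/well) and dye reagent are dispensed together. After 5 h at 37 C, 23 nL compound is pinned in. Plates stay at 37 C for 40 h with fluorescence read at 0h, 8h, 16h, 24h, 32h and 40h.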

[10] = qHTS RealTime-Glo MT Cell Viability Assay in HepG2 cells - 40 hour (AID 1224870); also: nearly all actives have a fitted effect of over 50% in size
Outline: (§4)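 HepG2 cells (600/well) mixed with RealTime-Glo MT reagent, settled 5 h at 37 C/5% CO2 before compound addition. Nonlytic NanoLuc luminescence from viable-cell prosubstrate reduction read repeatedly during 40 h treatment at 37 C.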

[11] = A CellTox Green Cytotoxicity Assay to monitor cytotoxicity in HEK293 cells - 40 hour (AID 1224871); also: nearly all actives have a fitted effect of over 45% in size
Outline: as §3

[12] = qHTS RealTime-Glo MT Cell Viability Assay in HEK293 cells - 16 hour (AID 1224872)
Outline: as §2

[13] = qHTS RealTime-Glo MT Cell Viability Assay in HepG2 cells - 8 hour (AID 1224873); also: nearly all actives have a fitted effect of over 55% in size
Outline: as §4

[14] = qHTS RealTime-Glo MT Cell Viability Assay in HEK293 cells - 40 hour (AID 1224874); details: RealTime-Glo luminescence; max response: stronger effect = lower value; also: nearly all actives have a fitted effect of over 50% in size; also: potency is read from the fitted curve at half-maximal effect
Outline: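 Real-time viability in HEK293: signal arises when living cells convert a prosubstrate for NanoLuc in the medium, so luminescence tracks viable cell number. Compound (23 nL, DMSO) added 5 h post-seeding; kinetic reads at 0–40 h, 37 C.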

[15] = A CellTox Green Cytotoxicity Assay to monitor cytotoxicity in HEK293 cells - 24 hour (AID 1224875); also: series mostly up to about 77 µM; nearly all actives have a fitted effect of over 45% in size
Outline: as §3

[16] = A CellTox Green Cytotoxicity Assay to monitor cytotoxicity in HepG2 cells - 16 hour (AID 1224876); also: nearly all actives have a fitted effect of over 45% in size
Outline: (§5)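 Cells and non-lytic dye reagent are dispensed together (600 HepG2 cells/well) and incubated 5 h before DMSO compound transfer. Kinetic fluorescence is then recorded in the same wells during 40 h at 37 C.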

[17] = qHTS RealTime-Glo MT Cell Viability Assay in HepG2 cells - 32 hour (AID 1224877); also: nearly all actives have a fitted effect of over 55% in size
Outline: as §1

[18] = A CellTox Green Cytotoxicity Assay to monitor cytotoxicity in HepG2 cells - 24 hour (AID 1224878); also: nearly all actives have a fitted effect of over 45% in size
Outline: as §5

[19] = A CellTox Green Cytotoxicity Assay to monitor cytotoxicity in HepG2 cells - 40 hour (AID 1224879); also: nearly all actives have a fitted effect of over 40% in size
Outline: as §5

[20] = qHTS assay to identify small molecule agonists of H2AX - cell viability counter screen (AID 1224847; calls by dose curve; also: top concentration of the series differs between compounds; nearly all actives have a fitted effect of over 30% in size)
Outline: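 After overnight plating of 1000 CHO-K1 cells per well, a 15-concentration compound series was applied for 3 hr at 37C. Luminescence from CellTiter-Glo, read following 30 min at room temperature, reflected cell viability.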
% is scaled to controls: 0 for no effect and ±100 for the full control effect.

Thyrotropin receptor (Homo sapiens), sequence (P16473 whole entry, looked up): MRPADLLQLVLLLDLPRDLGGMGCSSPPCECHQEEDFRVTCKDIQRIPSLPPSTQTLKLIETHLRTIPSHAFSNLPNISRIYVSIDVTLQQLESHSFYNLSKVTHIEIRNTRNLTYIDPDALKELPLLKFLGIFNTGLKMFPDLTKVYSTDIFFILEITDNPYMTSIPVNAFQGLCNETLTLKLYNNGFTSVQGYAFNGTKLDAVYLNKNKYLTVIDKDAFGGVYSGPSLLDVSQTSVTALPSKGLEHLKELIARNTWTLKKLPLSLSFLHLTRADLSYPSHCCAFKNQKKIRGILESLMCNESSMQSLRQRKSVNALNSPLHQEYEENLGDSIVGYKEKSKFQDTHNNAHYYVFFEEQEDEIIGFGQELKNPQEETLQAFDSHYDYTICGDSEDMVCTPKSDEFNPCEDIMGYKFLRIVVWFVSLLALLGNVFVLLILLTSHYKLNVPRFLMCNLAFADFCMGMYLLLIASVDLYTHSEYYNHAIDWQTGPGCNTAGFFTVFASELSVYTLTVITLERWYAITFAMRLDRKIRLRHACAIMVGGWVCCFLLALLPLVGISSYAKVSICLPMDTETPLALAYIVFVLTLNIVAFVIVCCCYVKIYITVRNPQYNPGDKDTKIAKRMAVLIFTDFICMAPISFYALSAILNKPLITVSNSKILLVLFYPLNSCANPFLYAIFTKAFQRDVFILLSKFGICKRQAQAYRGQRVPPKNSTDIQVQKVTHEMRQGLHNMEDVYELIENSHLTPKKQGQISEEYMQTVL

CC(C)CC(=O)CC(C)CC(C)C (stereo not drawn)
inactive: outcome [1] | outcome [2] | outcome [3] | outcome [4] | outcome [5] | outcome [6] | Potency [7] | outcome [9] | outcome [10] | Potency [11] | Potency [12] | Potency [13] | max response [14] 0.688% | Potency [15] | outcome [16] | outcome [17] | Potency [18] | Potency [19]
inactive and 17.4 µM (active): Potency [8]
active: Potency [14] 15.5 µM

C=CC(C)CCCC(C)(C)O (stereo not drawn)
inactive: outcome [1] | outcome [2] | outcome [3] | outcome [4] | Potency [7] | Potency [8] | outcome [9] | outcome [10] | Potency [11] | Potency [12] | Potency [13] | max response [14] 5.11% and 3.85% | Potency [15] | outcome [16] | outcome [17] | Potency [18] | Potency [19]

NC(=S)NNC(N)=S
inactive: outcome [1] | outcome [2] | outcome [3] | outcome [4] | outcome [20] | Potency [7] | Potency [8] | outcome [9] | Potency [11] | Potency [12] | Potency [13] | max response [14] 7.65% and -11.1% | Potency [15] | outcome [16] | outcome [17] | Potency [18] | Potency [19]

NCCCCCCN
inactive: outcome [1] | outcome [2] | outcome [3] | outcome [4] | outcome [5] | outcome [6] | Potency [7] | Potency [8] | outcome [9] | Potency [11] | Potency [12] | Potency [13] | max response [14] -0.521% and 1.93% | Potency [15] | outcome [16] | outcome [17] | Potency [18] | Potency [19]

COCCCN
inactive: outcome [1] | outcome [2] | outcome [3] | outcome [4] | outcome [20] | Potency [7] | Potency [8] | outcome [9] | Potency [11] | Potency [12] | Potency [13] | max response [14] 3.35% and 3.08% | Potency [15] | outcome [16] | outcome [17] | Potency [18] | Potency [19]

O=C(O)c1ccccc1C(=O)O
inactive: outcome [1] | outcome [2] | outcome [3] | outcome [4] | Potency [7] | Potency [8] | outcome [9] | outcome [10] | Potency [11] | Potency [12] | Potency [13] | max response [14] -5.44% and 3.46% | Potency [15] | outcome [16] | outcome [17] | Potency [18] | Potency [19]

CCNC(=S)NCC
inactive: outcome [1] | outcome [2] | outcome [3] | outcome [4] | outcome [20] | Potency [7] | Potency [8] | outcome [9] | Potency [11] | Potency [12] | Potency [13] | max response [14] -2.25% and -1.34% | Potency [15] | outcome [16] | outcome [17] | Potency [18] | Potency [19]
